Experiments:
Format in all cases: functional
[1] = molecular target: Solute carrier family 2, facilitated glucose transporter member 1 (Homo sapiens) (UniProt P11166); assay: ST_JUDE_LEISH: Cytotoxicity at 2uM final concentration against transgenic Leishmania Mexicana promastigotes LmGLUT1 that are glucose transport deficient and complemented with the human glucose transporter GLUT1. Activity is measured by DNA content using SYBR green in vitro
[2] = molecular target: Hexose transporter 1 (Plasmodium falciparum) (UniProt O97467); assay: ST_JUDE_LEISH: Cytotoxicity at 2uM final concentration against transgenic Leishmania Mexicana promastigotes LmPfHT that are glucose transport deficient and complemented with the Plasmodium falciparum hexose transporter. Activity is measured by DNA content using SYBR green in vitro
[3] = molecular target: Glucose transporter (Leishmania mexicana) (UniProt O61059); assay: ST_JUDE_LEISH: Cytotoxicity at 2uM final concentration against transgenic Leishmania Mexicana promastigotes LmGT2 that are glucose transport deficient and complemented with the L. Mexicana glucose transporter 2. Activity is measured by DNA content using SYBR green in vitro

Sequence of Solute carrier family 2, facilitated glucose transporter member 1 (Homo sapiens) (P11166 whole entry): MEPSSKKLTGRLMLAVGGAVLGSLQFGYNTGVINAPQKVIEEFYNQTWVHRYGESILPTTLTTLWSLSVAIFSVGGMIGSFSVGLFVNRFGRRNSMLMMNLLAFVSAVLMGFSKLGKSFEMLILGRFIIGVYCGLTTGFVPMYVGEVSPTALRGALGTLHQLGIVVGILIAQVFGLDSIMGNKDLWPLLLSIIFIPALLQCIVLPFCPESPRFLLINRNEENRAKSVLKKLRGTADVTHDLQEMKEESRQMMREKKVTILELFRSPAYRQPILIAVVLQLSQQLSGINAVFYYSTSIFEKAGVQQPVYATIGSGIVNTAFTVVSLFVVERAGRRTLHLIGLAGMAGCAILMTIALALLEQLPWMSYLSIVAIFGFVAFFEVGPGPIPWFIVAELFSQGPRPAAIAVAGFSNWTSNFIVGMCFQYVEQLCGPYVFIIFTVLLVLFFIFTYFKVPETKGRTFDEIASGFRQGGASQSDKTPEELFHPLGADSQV

| SMILES | inhibition [1] [%] | inhibition [2] [%] | inhibition [3] [%] |
| --- | --- | --- | --- |
| O=S(=O)(NCCN1CCCC1)c1ccc(-c2cccc(CNCc3ccc(F)cc3)c2)cc1 | 1.16 | 1.09 | -0.22 |
| CCNc1cc(C(=O)N[C@@H](Cc2ccccc2)[C@H](O)CNCCc2ccccc2)cc(N2CCCCS2(=O)=O)c1 | -0.52 | -0.67 | -3.28 |
| O=C(Nc1ccc2c(c1)CNCC2)c1ccc(-c2ccc(Cl)cc2)cc1 | 105 | 95.6 | 84 |
| O=C(Nc1cccc(-c2ccc(-c3nc4cc(C(F)(F)F)ccc4[nH]3)s2)c1)c1ccncc1 | 8.37 | 8.56 | 7.24 |
| COc1cccc(OC)c1-c1ccccc1NC(=O)N1CCCc2cc(C)ccc21 | 2.46 | 2.69 | 2.07 |
| FC(F)(F)c1ccc2[nH]c(-c3ccc(-c4ccc(CNCC5CCCO5)cc4)s3)nc2c1 (centres undefined) | -1.55 | 0.38 | -1.62 |
| CCOC(=O)c1c(C)n(-c2ccccc2)c2ccc(OC(=O)COc3ccc(Cl)cc3Cl)cc12 | 7.5 | 6.74 | 6.97 |
| O=C(C1CC1c1ccccc1)N(Cc1ccc(-c2ccc(CNCCc3ccccc3)cc2)cc1)C1CCNCC1 (centres undefined) | 10.3 | 8.35 | 9.97 |
| CSc1nnc2n(Cc3ccccc3)c(=O)c3c(n12)-c1ccccc1CC31CCCCC1 | 2.53 | 0.86 | 0.02 |
| Oc1cccc(Nc2nc(NCc3ccccc3)c3ccccc3n2)c1 | 22.9 | 19.9 | 11.8 |
| O=C(Nc1cccc(-c2cccc(-c3nc4cc(F)ccc4[nH]3)c2)c1)Nc1ccc(F)c(F)c1F | 7.82 | 7.26 | 7.83 |
| Cc1cc(N2CCCC2)nc(Nc2ccc(NC(=O)Nc3ccccc3)cc2)n1 | 2.65 | 2.28 | 3.63 |
| CCN(CC)CCCC(C)Nc1c2cc(OC)ccc2nc2cc(Cl)c([N+](=O)[O-])cc12 (centres undefined) | 1.29 | 0.73 | 0.82 |
| Cc1cc(-c2ccc3c(c2)CCN(CCCOc2ccc4c(c2)CCN4C(=O)/C=C/c2ccccc2Cl)CC3)no1 | 5.8 | 12 | 4.78 |
| Cc1cccc2nc(-c3ccc(-c4ccc(NC(=O)C(=O)c5cccn5C)cc4)cc3)[nH]c12 | 5.06 | 1.84 | 0.5 |
| OCCN1CCN(Cc2cccc(-c3cccc(-c4nc5cc(F)ccc5[nH]4)c3)c2)CC1 | 0.05 | 1.75 | -0.17 |
| COc1ccc(-c2ccc(NC(=O)c3ccc(F)cc3)cc2)cc1CNC(C)C | 0.84 | 1.24 | 4.68 |
| Cc1cc(-c2ccc(CNC3CCN(C)CC3)cc2)ccc1S(=O)(=O)NCc1ccccc1 | 3.29 | 3.32 | 1.14 |
| CC(C)N1CCC(NCc2ccc(-c3ccc(Cl)cc3)cc2)CC1 | 11.6 | 13.6 | 10.2 |
| COc1ccc(CNC(=O)c2cnc3cc(-c4c(C)noc4C)ccc3c2Nc2ccccc2C(C)(C)C)cc1 | 3.17 | 4.17 | 1.52 |
| O=C(/C=C/c1ccc(Cl)c(Cl)c1)N1CCN(C(=O)Nc2ccc(F)c(Cl)c2)CC1 | 9.87 | 8.92 | 11.1 |
| CC(=O)Nc1ccc(OCCN(Cc2ccccc2C(F)(F)F)c2ccc(C#N)c(C(F)(F)F)c2)cc1 | 18.7 | 16 | 28.2 |
| Cc1cc(-c2ccc(CNCCc3cccs3)cc2)ccc1S(=O)(=O)NCc1ccccc1 | 13 | 17.3 | 8.49 |
| Cc1ccc(NC(=O)c2ccc(CN3CCCN(CC4CCCCC4)CC3)cc2)cc1F | 8.8 | 6.75 | 11.2 |

| SMILES | inhibition [1] [%] | inhibition [2] [%] | inhibition [3] [%] |
| --- | --- | --- | --- |
| Nc1nc(N)c2c(ccc3c2cnn3Cc2cccnc2)n1 | 39.8 | 51.2 | 38.1 |
| CCN(CC)CCNc1cc(C)nc(NC(=N)Nc2ccc(Cl)cc2)n1 | 6 | 6.42 | 5.89 |
| CCOC(=O)c1ccc(NC(=O)Nc2cccc(-c3ccc(-c4nc5cc(C(F)(F)F)ccc5[nH]4)cc3)c2)cc1 | -0.08 | 1.53 | 0.3 |
| COc1cc(F)c2ncc(Cl)c([C@H](O)CN3CCC(NCc4ccc5c(n4)NC(=O)CO5)CC3)c2c1 | -1.35 | 0.88 | 0.03 |
| CCOC(=O)NC1=NC(C)(C)N(OCCCOc2cc(Cl)c(Cl)cc2Cl)C(NC(=O)OCC)=N1 | 2.08 | 0.27 | 1.36 |
| COc1cc(F)c2nccc([C@@H](O)CN3CCC(NCc4cc5c(cc4F)OCCO5)CC3)c2c1 | 1.5 | 0.69 | -2.93 |
| C=CCn1c(C)cc(C(=O)COc2ccc(S(=O)(=O)N3CCOCC3)cc2[N+](=O)[O-])c1C | 2.97 | 0.91 | 0.84 |
| CCCN(Cc1ccc(OCC)cc1)Cc1cc(=O)c2cc(Cl)ccc2[nH]1 | 8.02 | 8 | 7.1 |
| CCN1CCN(CCCNc2c3ccc(Cl)cc3nc3ccc(OC)cc23)CC1 | 9.58 | 9.46 | 8.38 |
| Cc1cc(=O)oc2c1ccc1oc(C(O)c3ccc(Cl)cc3)c(C)c12 (centres undefined) | -0.12 | 0.59 | -1.6 |
| CN1CCN(c2ccc(Nc3nccc(-c4c(-c5cccc(NC(=O)c6c(F)cccc6F)c5)nn5ccccc45)n3)cc2)CC1 | 21.9 | 17.8 | 4.51 |
| CC1CNC(c2ccc(NC(=O)c3ccc(C(=O)Nc4ccc(C5=NC(C)CN5)cc4)cc3)cc2)=N1 (centres undefined) | 8.16 | 7.31 | 0.91 |
| Cc1ccc2c(c1[N+](=O)[O-])N=NCC2Oc1ccccc1 (centres undefined) | 10.8 | 9.1 | 10.6 |
| Cc1ccc(O)cc1Nc1ccnc2cc(-c3csc(CN(C)CCN(C)C)n3)ccc12 | -0.07 | -0.87 | 0.38 |
| CCN(CC)CCN(Cc1ccc(-c2ccc(Cl)cc2)cc1)C(=O)Cn1c(CCc2cccc(F)c2F)nc(=O)c2ccccc21 | -2.54 | -2.71 | -1.69 |
| COCCNC(=O)c1ccc(OC2CCN(Cc3ccc(F)c(F)c3)CC2)c(Cl)c1 | 0.95 | 1.83 | -2.21 |
| O=C(Nc1cccc(CN2CCCN(Cc3ccc4c(c3)OCO4)CC2)c1)c1ccc(-c2ccccc2)cc1 | 4.21 | 3.52 | 0.89 |
| CCOC(=O)N1CCC(NC(=O)c2ccc(C(C)(C)C)cc2OC)CC1 | 3.46 | 3.5 | 3.13 |
| O=C(CCc1ccccc1)N[C@H](Cc1c[nH]c2ccccc12)C(=O)N1CCC(NCc2ccc3c(c2)Cc2ccccc2-3)CC1 | 7.69 | 7.43 | 7.1 |
| O=C(Nc1ccc(-c2nc3ccccc3[nH]2)cc1)c1cccc([N+](=O)[O-])c1 | 1.01 | -1.86 | -1.09 |
| CCN(CCS(C)(=O)=O)Cc1ccc(-c2ccc3ncnc(Nc4ccc(OCc5cccc(F)c5)c(Cl)c4)c3c2)o1 | 2.48 | 0.54 | -0.09 |
| Cc1ccc(Cn2cnc3cc(C(=O)Nc4ccc(-c5ccc(CN(C)C)cc5)cc4)ccc3c2=O)o1 | 5.55 | 2.88 | 3.84 |
| O=C(Nc1cccc(F)c1)N(Cc1ccc(-c2cccc(CN3CCNCC3)c2)cc1)C1CCN(Cc2ccccc2)CC1 | 7.44 | 6.99 | 6.85 |
| O=C(NCc1ccccc1)c1ccc(C(=O)NCC2CNCCO2)cc1 (centres undefined) | 5.08 | 6.24 | 9.54 |

Reference: ChEMBL document CHEMBL3433997, “St. Jude Leishmania screening dataset” (2016)
